Sampled rows, rich in hits. Any-hit rate of the full collection: about 6.8%.
PINK1 expr mod: A Quantitative High throughput Screen to Identify Chemical Modulators of PINK1 Expression; PINK1 immunofluorescence, high-content cytometry, 24 h; Potency, µM (highest dose often 76.6 µM), most hits filed as activators; 410,000 tested, 0.2% active; AID 624263, 2012; active means well fitted activation curve with a large enough effect; inconclusive means small, poorly fitted or top-dose-only effect; cell line not stated here; further: nearly all actives have a fitted effect of over 65% in size
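Stable cell line, 250 cells/well, 12 h attachment; compounds pinned at 5 concentrations, 24 h; CCCP control. Fixed with nuclear dye, primary antibodies 12 h at 10 degrees C, secondary plus cell stain; laser-scanning cytometer read.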
KB-3-1 tox: qHTS assay for MDR1-selective chemotherapeutics: Primary screen using the parental adenocarcinoma cell KB-3-1; KB-3-1 viability, CellTiter-Glo ATP luminescence, 72 h; Potency, µM (doses to about 46.1 µM), hits mostly cytotoxic; 400,000 tested, 1.4% active; AID 1347075, 2019; further: nearly all actives have a fitted effect of over 60% in size
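Parental KB-3-1 adenocarcinoma cells in phenol-red-free DMEM with 10% FBS were pin-treated with compounds at several concentrations, incubated 72 h at 37 °C, and viability read by CellTiter-Glo luminescence; concentration-effect curves were fitted after normalization.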
SW480 rereplic: A quantitative high throughput screen for small molecules that induce DNA re-replication in SW480 colon adenocarcinoma cells | AID 624297, 2012 | 340,000 tested, 1.8% active | Potency, µM (top dose mostly 46.1 µM), hits mostly activators | SW480 DNA re-replication, Hoechst DNA content imaging, 48 h; further: nearly all actives have a fitted effect of over 55% in size
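DNA re-replication was detected as more nuclei of elevated Hoechst intensity after 48 hr exposure to compound (23 nL pinned per well of 250 cells).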
KB-V1 cytotox: qHTS assay for MDR1-selective chemotherapeutics: Primary screen using the drug-selected MDR subline cells KB-V1 | KB-V1 MDR cells viability, CellTiter-Glo, 72 h | Potency, µM (doses to about 46.1 µM), hits mostly cytotoxic | 400,000 tested, 3.4% active; further: nearly all actives have a fitted effect of over 60% in size
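Compound-treated KB-V1 multidrug-resistant cells, 72 h, 37 degrees C; viability by CellTiter-Glo. Fitted qHTS curves give the values.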
MCF10A rereplic: A quantitative high throughput screen for small molecules that induce DNA re-replication in MCF 10a normal breast cells. AID 624296, 2012. 350,000 tested, 2.9% active. MCF 10A DNA re-replication, Hoechst nuclear intensity, 48 h. Potency, µM (doses to about 46.1 µM), usual class: activators; further: nearly all actives have a fitted effect of over 50% in size
TSG101-PTAP inh: qHTS Assay for Iinhibitors of HIV-1 Budding by Blocking the Interaction of PTAP/TSG101. Tumor susceptibility gene 101 protein (Homo sapiens), Q99816. Fluorescence polarization, FITC-PTAP peptide / Tsg101 binding. Potency, µM (titrated, usually from 115 µM), usual class: inhibitors. 340,000 tested, under 10 active. AID 493005, 2010; active means well fitted inhibition curve with a large enough effect in the main read-out, with a control signal flat, not every such curve was filed as active; inconclusive means small, poorly fitted or top-dose-only effect, or effect the other way, or a change in a side signal; inactive means no such curve, though single readings can be large or run the other way
Target sequence (Q99816 whole entry, looked up): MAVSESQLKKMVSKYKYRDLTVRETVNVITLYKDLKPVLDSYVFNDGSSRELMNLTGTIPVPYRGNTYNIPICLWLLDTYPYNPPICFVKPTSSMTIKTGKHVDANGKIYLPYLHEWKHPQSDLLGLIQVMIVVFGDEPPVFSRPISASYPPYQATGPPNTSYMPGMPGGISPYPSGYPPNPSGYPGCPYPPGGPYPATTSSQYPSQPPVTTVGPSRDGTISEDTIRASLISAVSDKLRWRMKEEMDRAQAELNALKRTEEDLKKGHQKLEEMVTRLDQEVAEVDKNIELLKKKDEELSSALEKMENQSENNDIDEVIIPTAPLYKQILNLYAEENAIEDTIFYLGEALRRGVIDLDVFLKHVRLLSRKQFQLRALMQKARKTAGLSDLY
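Fluorescence anisotropy tracks displacement of a FITC-tagged PTAP peptide (50 nM) from the Tsg101 binding domain (10 uM), following a 20 min room-temperature incubation at pH 7.5.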
A number is an active result; n = inactive; u = inconclusive; x = no result given. Unless noted, the call rests on the fitted dose curve; in most records, active means well fitted curve in the direction sought with a large enough effect; inconclusive means small, poorly fitted or top-dose-only effect, or another doubt; inactive means no such curve, though single readings can be large; an effect the other way counts as inactive or inconclusive.

SMILES | PINK1 expr mod | KB-3-1 tox | SW480 rereplic | KB-V1 cytotox | MCF10A rereplic | TSG101-PTAP inh
COc1ccc(N2CCN(CCCNC(=O)C3COc4ccc(OC)cc4C3)CC2)cc1 (centres undefined) | n | n | x | n | x | x
Cn1c(=O)c2c(nc(SCC(=O)N3CCCCCC3)n2C)n(C)c1=O | n | n | n | 14.6µM | n | n
Cc1ccc(S(=O)(=O)c2nnn3c2nc(N2CCC(C)CC2)c2cc(Cl)ccc23)cc1C | n | n | x | n | x | x
Cc1cc(-c2cccnc2)c(C#N)c(SCC#N)n1 | x | n | n | n | n | n
O=C(Nc1ccc(C(=O)O)cc1)Nc1ccc([N+](=O)[O-])cc1 | n | n | n | n | n | n
Cc1ccccc1OCC(=O)NCC(=O)OCC(=O)c1ccc(Br)cc1 | n | n | x | n | x | x
CCOc1ccc(CSC(=N)N)cc1[N+](=O)[O-] | n | u | u | u | u | n
COc1ccc(Cl)cc1NC(=S)NCCc1c[nH]c2ccccc12 | n | 21µM | u | u | n | n
COc1cc([N+](=O)[O-])cc(/C=C2/SC(=S)N(Cc3ccccc3)C2=O)c1O | 35µM | u | n | u | u | n
COc1ccc(NC(=S)N/N=C2\CC(C)(C)Oc3ccc(OC)cc32)cc1 | n | n | n | n | n | n
Cc1cc(C)c(S(=O)(=O)Nc2cccc(-c3cn4ccccc4n3)c2)c(C)c1 | n | x | x | x | x | x
COc1cccc(NC(=O)CN(C)C(=O)CC2Sc3ccccc3NC2=O)c1 (centres undefined) | n | n | n | 23µM | n | n
CO[C@H]1/C=C/O[C@@]2(C)Oc3c(C)c(O)c4c(O)c(c(/C=N\N5CCN(C6CCCC6)CC5)c(O)c4c3C2=O)NC(=O)/C(C)=C\C=C\[C@H](C)[C@H](O)[C@@H](C)[C@@H](O)[C@@H](C)[C@H](OC(C)=O)[C@@H]1C | x | x | u | x | n | x
COc1ccc(N(CC(=O)N2CCCCC2)S(=O)(=O)c2ccc(OC)c(OC)c2)cc1 | n | n | x | n | x | x
O=[N+]([O-])c1ccc(CSc2nnc(SCc3ccccc3)s2)cc1 | n | n | n | n | 6.5µM | n
Cc1cc(C(=O)NCC2CCC3(CCN(Cc4ccc(F)cc4)CC3)O2)n(C)n1 (centres undefined) | n | x | x | x | x | x
CCCn1c(NCc2cc(OC)ccc2OC)nc2ccccc21 | n | n | n | 4.1µM | n | n
CCn1cc(C(=O)NCc2ccco2)c(=O)c2cc(S(=O)(=O)N3CCCCCC3)ccc21 | n | 21µM | n | n | u | n
COc1cc(C(=O)Oc2cccc(Nc3ncnc4ccccc34)c2)cc(OC)c1OC | x | n | n | u | n | n
CCOc1ccc(NC(=O)c2cc3cc4ccc(C)cc4nc3o2)cc1 | n | n | x | u | x | x
COc1ccc(S(=O)(=O)N(CC(=O)NC(C)c2ccccc2)c2ccc(C)cc2)cc1OC (centres undefined) | n | n | x | u | x | x
O=C(Nc1ccc2c(c1)CCC2)c1cnn2c1NC(=C1CC1)C=C2C(F)F | n | n | x | n | x | x
Cc1cnc(CNc2ncnc3ccc(-c4ccc(N(C)C)cc4)cc23)cn1 | n | x | x | x | x | x
Cc1ccc(C(=O)c2no[n+]([O-])c2C(=O)c2ccc(C)cc2)cc1 | n | n | 5.2µM | n | 7.3µM | n
Cc1ccc(C2N=C(N)Nc3nc4ccccc4n32)cc1 (centres undefined) | n | n | n | n | n | n
SMILES | PINK1 expr mod | KB-3-1 tox | SW480 rereplic | KB-V1 cytotox | MCF10A rereplic | TSG101-PTAP inh
COc1ccccc1S(=O)(=O)Cc1ccc(C(=O)N2CCN(c3cccc(Cl)c3)CC2)o1 | n | 6.5µM | u | 16µM | 15µM | n
Cc1cccc(CCNC(=O)c2cnc3c(C)cccn3c2=O)c1 | n | n | x | n | x | x
COC(=O)c1[nH]c2c(c1C)C(=O)CC(c1cccs1)C2 (centres undefined) | n | u | u | 2.1µM | 2.1µM | n
N#CC1=C(N)Oc2cc(N)ccc2C1c1cccc(F)c1 (centres undefined) | n | 5.2µM | 12µM | u | 13µM | n
CC(C)CN1CCC2(CC1)CCN(C(=O)c1cc(C(F)(F)F)cc(C(F)(F)F)c1)CC2 | n | x | x | x | x | x
COc1ccccc1N1CCN(C(=O)NCc2ccc(Cl)cc2)CC1 | n | n | n | n | n | n
NS(=O)(=O)c1ccc(NC2=CC(=O)C(=O)c3ccccc32)cc1 | n | u | 3.26µM | n | u | n
Cc1ccc(C)c(NC(=O)N2CCN(C(=O)c3nsc4ccccc34)CC2)c1 | n | n | x | n | x | x
COC(=O)Nc1nc2ccc(C(=O)c3cccs3)cc2[nH]1 | n | 0.0146µM | 0.237µM | 0.13µM | 0.211µM | n
CCOc1ccc(-c2cc3c(=O)n(CC(=O)NCc4ccc(Cl)cc4)ccn3n2)cc1 | n | n | x | n | x | x
Cc1ccc2c(c1)c1nc3ccccc3nc1n2CCN1CCOCC1 | n | n | u | 21µM | u | n
CC1CC(C)CN(Cc2nc(N)nc(Nc3ccc4ccccc4c3)n2)C1 (centres undefined) | n | 12µM | 9.2µM | u | 5.8µM | n
COc1ccc(Nc2nc(C(=O)NCc3ccco3)cs2)cc1 | n | 16µM | n | 16µM | n | n
COc1ccc(-c2noc(CSc3nnc(CCc4ccccc4)n3-c3ccccc3)n2)cc1OC | n | n | n | 23µM | u | n
CCN1C(=O)N(c2cccc3ccccc23)C(C)=CC1(C)C | n | n | n | n | n | n
C=CC(=O)Nc1ccc(CN2C(=O)N(c3c(Cl)c(OC)cc(OC)c3Cl)Cc3cnc(NCCCCN(CC)CC)nc32)cc1 | n | 11.6µM | u | n | u | n
CN(C)c1ccc2c(c1)OC(N)=C(C#N)C2c1cccc(F)c1 (centres undefined) | u | u | u | u | 4.1µM | n
Cc1ccc(S(=O)(=O)N(C(=O)c2ccncc2)c2ccc3oc4c(c3c2)CCCC4)cc1[N+](=O)[O-] | u | n | n | u | 15µM | n
Cc1ccc(S(=O)(=O)c2ncccc2N)cc1 | n | n | n | n | n | n
O=c1oc(-c2ccc(O)c(O)c2)cc2cc(O)cc(O)c12 | n | n | n | u | n | n
CC(=O)/C(C#N)=C1\NC(=O)C(Cc2ccc(C)c(C)c2)S1 (centres undefined) | n | 15µM | n | 5.8µM | u | n
CCN1c2ccccc2N(C)C1(C)c1ccccc1 (centres undefined) | u | u | 12µM | n | u | n
COc1ccccc1OCCn1c(NC(=O)c2ccccc2Cl)nc2ccccc21 | n | n | x | n | x | x
CCOC(=O)c1cccc(NC(=O)c2ccc3snnc3c2)c1 | n | n | x | u | x | x
CCOc1cc2c(cc1O)CCC1C2CCC2(C)C(O)CCC12 (centres undefined) | n | u | u | u | 1.2µM | n
C#C[C@@]1(O)CC[C@@H]2[C@H]3CCC4=C/C(=N\O)CC[C@H]4[C@@H]3CC[C@]21CC | x | x | n | x | u | x

From PubChem BioAssay
